Results taken from PubChem BioAssay (NCATS).
Several values for one entry are separate records, joined by “and”; a condition that tells them apart may be missing. Identical values can stand only once. Inconclusive results are not listed. A call without a number means that no potency is given here. Some compounds were tested as several samples or in several runs, with calls that do not always agree. Activity calls are given as the source filed them. Calls follow the shape of the dose curve; as a rule, active = well fitted curve in the direction sought with a large enough effect; inconclusive = small, poorly fitted or top-dose-only effect, or another doubt; inactive = no such curve, though single readings can be large; an effect the other way counts as inactive or inconclusive.

Assays:
[1] = qHTS assay for measurement of the activity of small molecule inhibitors on Zika virus induced Caspase-3 activity in human iPSC derived neural progenitor cells (hNPCs) (AID 1224857); also: nearly all actives have a fitted effect of over 65% in size; also: potency is read from the fitted curve at half-maximal effect
Method in brief: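 Human iPSC-derived neural progenitor cells pretreated 1 hr with compounds, then infected with Zika virus (2 FFU/cell) for 6 hours at 37 C. Caspase-3/7 measured by Caspase-Glo luminescence; % inhibition calculated from induction scaled to uninfected (0%) and infected (100%) wells.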

[2] = qHTS assay for measurement of the activity of small molecule inhibitors on Zika virus induced Caspase-3 activity in human astrocytoma cells (AID 1224859)
Method in brief: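 SNB-19 astrocytoma cells, 250/well, pretreated 1 h with compounds, then Zika virus at 2 FFU/cell for 6 h at 37 C; Caspase-Glo 3/7 luminescence after 30 min; percent inhibition normalised to uninfected and infected controls.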

[3] = qHTS Screen of the MIPE 4.0 Collection Against Ewings Sarcoma (RDES) (AID 1259252); also: nearly all actives have a fitted effect of over 35% in size; also: potency is read from the fitted curve at half-maximal effect
Method in brief: (§1)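 Here, cells in 5% FBS RPMI were exposed for two days (48 h) to compound dilutions added four hours after plating. ATP-based CellTiter-Glo luminescence measured viability, normalized to vehicle and no-cell blanks.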

[4] = qHTS Screen of the MIPE 4.0 Collection Against Ewings Sarcoma (TC71) (AID 1259253); also: nearly all actives have a fitted effect of over 40% in size; also: potency is read from the fitted curve at half-maximal effect
Method in brief: as §1

[5] = qHTS Screen of the MIPE 4.0 Collection Against Ewings Sarcoma (TC32) (AID 1259256); also: nearly all actives have a fitted effect of over 45% in size; also: potency is read from the fitted curve at half-maximal effect
Method in brief: as §1

[6] = qHTS assay to identify small molecule inhibitors of chordoma cells - UCH-1 (AID 1259355); also: nearly all actives have a fitted effect of over 55% in size
Method in brief: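 A 48hr growth-inhibition format: each drug tested at 15 concentrations together with added auranofin, camptothecin, doxorubicin, rubitecan and topotecan, with cell viability quantified as CellTiter-Glo luminescence.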

[7] = qHTS assay to identify small molecule inhibitors of chordoma cells - UCH-2 (AID 1259356); also: series mostly up to about 46 µM
[8] = qHTS Screen of the MIPE 4.0 Collection Against Ewings Sarcoma (EW8) (AID 1259255); also: nearly all actives have a fitted effect of over 35% in size
Method in brief: as §1

[9] = Identifying Small Molecule Inhibitors of Pancreatic Cancer Stem Cells (SN12C, Adherent) (AID 1259358);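 also: cell survival measured after 48 h of compound exposure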; also: potency is read from the fitted curve at half-maximal effect
Method in brief: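 Luminescent ATP readout (CellTiter-Glo) quantifies surviving cells after a 48 h drug incubation. Normalization uses DMSO wells as no inhibition and media-only wells as full inhibition; bortezomib served as positive control.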

| SMILES | Potency [1] | Potency [2] | Potency [3] | Potency [4] | Potency [5] | Potency [6] | Potency [7] | Potency [8] | Potency [9] |
| --- | --- | --- | --- | --- | --- | --- | --- | --- | --- |
| NC(=O)N1c2ccccc2CC(=O)c2ccccc21 | inactive | inactive | inactive | inactive | inactive | inactive | inactive | – | – |
| CCOc1cc(N)c(Cl)cc1C(=O)NCC1CN(Cc2ccc(F)cc2)CCO1 (stereo not given) | inactive | inactive | inactive | inactive | inactive | – | inactive | – | – |
| Cc1oc(=O)oc1CN1CCN(c2cc3c(cc2F)c(=O)c(C(=O)O)c2n3C(C)S2)CC1 (stereo not given) | inactive | inactive | inactive | inactive | – | – | inactive | – | – |
| CC1=CC(=O)c2ccccc2C1=O | inactive | inactive | 18.7 µM (active) | 26.4 µM (active) | 26.4 µM (active) | – | inactive | – | – |
| O=c1oc2c(O)c(O)cc3c(=O)oc4c(O)c(O)cc1c4c23 | inactive | inactive | inactive | inactive | inactive | inactive | inactive | – | – |
| O=NN(CCCl)C(=O)NC1CCCCC1 | inactive | inactive | inactive | inactive | inactive | inactive | inactive | – | – |
| COc1c(N2CCNC(C)C2)c(F)cc2c(=O)c(C(=O)O)cn(C3CC3)c12 (stereo not given) | inactive | inactive | inactive | inactive | inactive | inactive | inactive | – | – |
| CCn1cc(C(=O)O)c(=O)c2cc(F)c(N3CCNCC3)nc21 | inactive | inactive | inactive | inactive | inactive | inactive | inactive | – | – |
| N[C@@H](Cc1ccc(O)c(O)c1)C(=O)O | inactive | inactive | inactive | inactive | inactive | – | inactive | – | – |
| CCOC(=O)c1ccc(OC(=O)CCCCCN=C(N)N)cc1 | inactive | inactive | inactive | inactive | inactive | – | inactive | – | – |
| CS(=O)(=O)c1ccc([C@@H](O)[C@@H](CO)NC(=O)C(Cl)Cl)cc1 | inactive | inactive | 13.2 µM (active) | 16.6 µM (active) | 18.7 µM (active) | inactive | inactive | – | – |
| C[C@@H]1CN(c2c(F)c(N)c3c(=O)c(C(=O)O)cn(C4CC4)c3c2F)C[C@H](C)N1 | inactive | inactive | inactive | inactive | inactive | inactive | inactive | – | – |
| Cc1ncc([N+](=O)[O-])n1CCO | inactive | inactive | inactive | inactive | inactive | inactive | inactive | – | – |
| Cc1noc(NS(=O)(=O)c2ccc(N)cc2)c1C | inactive | inactive | inactive | inactive | inactive | inactive | inactive | – | – |
| CC(=O)CC(c1ccccc1)c1c(O)c2ccccc2oc1=O (stereo not given) | inactive and 23.5 µM (active) | inactive | inactive | – | inactive | inactive | inactive | inactive | – |
| CCCCOc1ccc(CC(=O)NO)cc1 | inactive | inactive | 6.62 µM (active) | 7.43 µM (active) | 5.26 µM (active) | inactive | inactive | – | – |
| CCC(=O)O[C@]1(C(=O)CCl)[C@@H](C)C[C@H]2[C@@H]3CCC4=CC(=O)C=C[C@]4(C)[C@@]3(F)[C@@H](O)C[C@@]21C | inactive | inactive | inactive | inactive | inactive | – | inactive | – | – |
| S=P(N1CC1)(N1CC1)N1CC1 | inactive | inactive | 16.6 µM (active) | 16.6 µM (active) | 2.64 µM (active) | inactive | inactive | – | – |
| Cc1cc(NS(=O)(=O)c2ccc(N)cc2)no1 | inactive | inactive | inactive | inactive | inactive | inactive | inactive | – | – |
| CNS(=O)(=O)Cc1ccc2[nH]cc(CCN(C)C)c2c1 | inactive | inactive | inactive | inactive | inactive | inactive | inactive | – | – |
| Cc1c(-c2ccc(O)cc2)n(Cc2ccc(OCCN3CCCCCC3)cc2)c2ccc(O)cc12 | inactive | inactive | inactive | inactive | inactive | – | – | – | inactive |
| CCOCC(O)COc1ccc(NC(=O)CC[S+](C)C)cc1 (stereo not given) | inactive | inactive | inactive | inactive | inactive | inactive | inactive | – | – |
| C#CCN[C@@H]1CCc2ccccc21 | inactive | inactive | inactive | inactive | inactive | inactive | inactive | – | – |
| N=C(N)c1ccc(OCCCCCOc2ccc(C(=N)N)cc2)cc1 | inactive | inactive | 18.7 µM (active) | 8.33 µM (active) | – | inactive | inactive | – | – |
| CNCC[C@H](Oc1cccc2ccccc12)c1cccs1 | inactive and 23.5 µM (active) | inactive | 2.35 µM (active) | 2.64 µM (active) | 5.26 µM (active) | – | inactive | – | – |
| O=S(=O)(c1cccc2cnccc12)N1CCCNCC1 | inactive | inactive | 26.4 µM (active) | – | inactive | inactive | inactive | inactive | – |
| CC(C)C[C@H](NC(=O)[C@H](CCc1ccccc1)NC(=O)CN1CCOCC1)C(=O)N[C@@H](Cc1ccccc1)C(=O)N[C@@H](CC(C)C)C(=O)[C@@]1(C)CO1 | inactive | inactive | 0.0187 µM (active) | 0.0372 µM (active) | 0.0148 µM (active) | – | – | – | 0.0372 µM (active) |
| CNC1CCCN(c2c(F)cc3c(=O)c(C(=O)O)cn(C4CC4)c3c2OC)C1 (stereo not given) | inactive | inactive | 14.8 µM (active) | 18.7 µM (active) | 20.9 µM (active) | inactive | inactive | – | – |
